Of roughly 7,900 targets only a part is listed; those with a hit were picked by preference. About 0.6% of all pairs of compound and target were hits. A number with no mark means an inactive call.
What was measured:
Experiment in all cases: log2 fold change, soluble protein after heating vs DMSO (PISA); higher = thermal stabilisation; K562 cells, 10 uM, 30 min; active = over 0.2 and 3.5 SD of the protein, either way, in both replicates (recomputed)
[1] = compound: CC[C@@H]1C(=O)N(C)c2cnc(Nc3ccc(C(=O)NC4CCN(C)CC4)cc3OC)nc2N1C1CCCC1
How it was run: (§1)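 Values are thermal stability changes relative to control samples and are taken from duplicates. They are stated as log2 fold changes. Before quantification by TMTpro 16plex LC-MS/MS with equalised channel sums, K562 cells at 2×10^6 cells/mL were treated with 10 μM compound for 30 min, heated in aliquots for 3 min across 48°C-58°C, pooled, extracted in PBS with 0.5% NP-40 at 4°C, and centrifuged at 21,000xg for 90 min to give the soluble supernatant.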

volasertib = compound: CC[C@@H]1C(=O)N(C)c2cnc(Nc3ccc(C(=O)N[C@H]4CC[C@H](N5CCN(CC6CC6)CC5)CC4)cc3OC)nc2N1C(C)C [volasertib]
How it was run: as §1

[2] = compound: CC[C@H](C)N1C=C(C2=C(C=C(C=C21)C3=CN=C(C=C3)N4CCNCC4)C(=O)NCC5=C(C=C(NC5=O)C)C)C
How it was run: as §1

epoxomicin = compound: CC[C@H](C)[C@@H](C(=O)N[C@@H]([C@@H](C)O)C(=O)N[C@@H](CC(C)C)C(=O)[C@]1(CO1)C)NC(=O)[C@H]([C@@H](C)CC)N(C)C(=O)C [epoxomicin]
How it was run: as §1

[3] = compound: CCn1c(C(=O)N(C2CC2)C2CC2)cc2c3c(ncn3C)c(Nc3cc(C)n(C)n3)nc21
How it was run: as §1

[4] = compound: CCn1cc(-c2ccnc3[nH]c(-c4cccc(CN(C)C)c4)cc23)c(-c2ccc(NC(=O)N(C)C)cc2)n1
How it was run: as §1

[5] = compound: CN(C)CC(=O)Nc1ccc2[nH]c(=O)c3ccccc3c2c1
How it was run: as §1

rosiglitazone = compound: CN(CCOC1=CC=C(C=C1)C[C@H]2C(=O)NC(=O)S2)C3=CC=CC=N3 (racemic) [rosiglitazone]
How it was run: as §1

[6] = compound: CN1C2=C(C3=C1C(=O)N(N=C3)CC4=CC(=CC=C4)N)SC(=C2)S(=O)C
How it was run: as §1

[7] = compound: CN1CCC(CNc2ccc3ncc(-c4cccc(OC(F)(F)F)c4)n3n2)CC1
How it was run: as §1

saracatinib = compound: CN1CCN(CCOc2cc(OC3CCOCC3)c3c(Nc4c(Cl)ccc5c4OCO5)ncnc3c2)CC1 [saracatinib]
How it was run: as §1

sotrastaurin = compound: CN1CCN(c2nc(C3=C(c4c[nH]c5ccccc45)C(=O)NC3=O)c3ccccc3n2)CC1 [sotrastaurin]
How it was run: as §1

alvocidib = compound: CN1CC[C@H](c2c(O)cc(O)c3c(=O)cc(-c4ccccc4Cl)oc23)[C@H](O)C1 [alvocidib]
How it was run: as §1

Tubastatin A = compound: CN1CCc2c(c3ccccc3n2Cc2ccc(C(=O)NO)cc2)C1 [Tubastatin A]
How it was run: as §1

[8] = compound: CNC(=O)C1=CC=CC=C1NC2=NC(=NC=C2Cl)NC3=C(C=C(C=C3)N4CCOCC4)OC
How it was run: as §1

defactinib = compound: CNC(=O)c1ccc(Nc2ncc(C(F)(F)F)c(NCc3nccnc3N(C)S(C)(=O)=O)n2)cc1 [defactinib]
How it was run: as §1

rucaparib = compound: CNCc1ccc(-c2[nH]c3cc(F)cc4c3c2CCNC4=O)cc1 [rucaparib]
How it was run: as §1

[9] = compound: CNc1nc(-c2ccc3c(N)n[nH]c3c2)cc(N2C[C@@H](C(=O)NC3CCCCC3)CC[C@H]2C)n1
How it was run: as §1

encorafenib = compound: COC(=O)N[C@@H](C)CNc1nccc(-c2cn(C(C)C)nc2-c2cc(Cl)cc(NS(C)(=O)=O)c2F)n1 [encorafenib]
How it was run: as §1

[10] = compound: COC(=O)[C@H](CCSC)NC(=O)C1=C(C=C(C=C1)NC[C@H](CS)N)C2=CC=CC=C2
How it was run: as §1

UniProt Q9NRP0, sequence (Q9NRP0 whole entry, looked up): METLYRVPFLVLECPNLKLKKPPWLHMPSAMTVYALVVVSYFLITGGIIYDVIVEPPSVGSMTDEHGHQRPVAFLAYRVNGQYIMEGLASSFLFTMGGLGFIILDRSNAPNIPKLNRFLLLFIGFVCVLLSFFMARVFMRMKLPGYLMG
UniProt Q14149, sequence (Q14149 whole entry, looked up): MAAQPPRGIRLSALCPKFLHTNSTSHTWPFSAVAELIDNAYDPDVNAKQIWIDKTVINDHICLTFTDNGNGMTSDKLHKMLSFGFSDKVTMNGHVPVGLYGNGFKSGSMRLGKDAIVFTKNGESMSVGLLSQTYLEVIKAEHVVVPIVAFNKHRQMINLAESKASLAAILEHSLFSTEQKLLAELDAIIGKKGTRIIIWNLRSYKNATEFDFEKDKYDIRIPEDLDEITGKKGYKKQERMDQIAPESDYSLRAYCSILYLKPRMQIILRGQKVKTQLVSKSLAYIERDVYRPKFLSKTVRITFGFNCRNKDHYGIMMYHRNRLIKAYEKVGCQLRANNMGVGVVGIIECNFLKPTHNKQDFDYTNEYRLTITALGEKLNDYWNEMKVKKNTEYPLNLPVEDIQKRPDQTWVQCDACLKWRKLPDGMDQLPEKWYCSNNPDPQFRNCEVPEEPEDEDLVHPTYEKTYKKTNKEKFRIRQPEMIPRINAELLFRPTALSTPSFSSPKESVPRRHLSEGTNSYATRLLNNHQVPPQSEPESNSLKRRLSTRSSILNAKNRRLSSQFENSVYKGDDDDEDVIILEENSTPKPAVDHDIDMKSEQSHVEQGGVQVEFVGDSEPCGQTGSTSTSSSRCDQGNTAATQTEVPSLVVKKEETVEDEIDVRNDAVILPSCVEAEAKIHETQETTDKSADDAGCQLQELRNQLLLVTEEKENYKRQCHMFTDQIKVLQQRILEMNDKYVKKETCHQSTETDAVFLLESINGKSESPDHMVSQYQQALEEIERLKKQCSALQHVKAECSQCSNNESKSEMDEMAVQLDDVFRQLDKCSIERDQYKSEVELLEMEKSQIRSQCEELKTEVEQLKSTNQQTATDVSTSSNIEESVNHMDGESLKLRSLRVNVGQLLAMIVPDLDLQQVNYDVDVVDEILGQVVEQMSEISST
UniProt Q86WC4, sequence (Q86WC4 whole entry, looked up): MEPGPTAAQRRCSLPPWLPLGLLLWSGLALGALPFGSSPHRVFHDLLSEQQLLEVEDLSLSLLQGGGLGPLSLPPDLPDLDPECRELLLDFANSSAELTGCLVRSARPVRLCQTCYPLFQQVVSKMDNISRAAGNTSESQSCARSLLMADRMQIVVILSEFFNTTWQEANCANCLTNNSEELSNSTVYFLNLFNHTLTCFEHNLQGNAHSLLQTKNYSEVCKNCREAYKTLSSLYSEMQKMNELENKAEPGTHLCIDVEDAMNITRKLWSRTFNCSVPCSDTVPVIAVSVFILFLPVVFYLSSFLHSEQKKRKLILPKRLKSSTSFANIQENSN
UniProt O60551, sequence (O60551 whole entry, looked up): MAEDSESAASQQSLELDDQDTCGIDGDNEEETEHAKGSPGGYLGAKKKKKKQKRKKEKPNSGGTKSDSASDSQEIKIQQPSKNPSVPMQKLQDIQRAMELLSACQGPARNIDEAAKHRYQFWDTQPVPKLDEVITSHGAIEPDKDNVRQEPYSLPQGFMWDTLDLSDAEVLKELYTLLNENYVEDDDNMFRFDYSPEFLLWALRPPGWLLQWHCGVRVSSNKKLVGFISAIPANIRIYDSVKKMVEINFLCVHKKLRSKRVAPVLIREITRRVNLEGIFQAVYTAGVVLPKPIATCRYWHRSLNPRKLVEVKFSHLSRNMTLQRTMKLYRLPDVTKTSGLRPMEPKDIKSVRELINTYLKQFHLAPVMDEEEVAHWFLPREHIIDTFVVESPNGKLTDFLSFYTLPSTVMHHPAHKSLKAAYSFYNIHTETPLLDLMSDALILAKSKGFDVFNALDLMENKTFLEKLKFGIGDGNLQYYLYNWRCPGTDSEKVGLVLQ
UniProt Q12986, sequence (Q12986 whole entry, looked up): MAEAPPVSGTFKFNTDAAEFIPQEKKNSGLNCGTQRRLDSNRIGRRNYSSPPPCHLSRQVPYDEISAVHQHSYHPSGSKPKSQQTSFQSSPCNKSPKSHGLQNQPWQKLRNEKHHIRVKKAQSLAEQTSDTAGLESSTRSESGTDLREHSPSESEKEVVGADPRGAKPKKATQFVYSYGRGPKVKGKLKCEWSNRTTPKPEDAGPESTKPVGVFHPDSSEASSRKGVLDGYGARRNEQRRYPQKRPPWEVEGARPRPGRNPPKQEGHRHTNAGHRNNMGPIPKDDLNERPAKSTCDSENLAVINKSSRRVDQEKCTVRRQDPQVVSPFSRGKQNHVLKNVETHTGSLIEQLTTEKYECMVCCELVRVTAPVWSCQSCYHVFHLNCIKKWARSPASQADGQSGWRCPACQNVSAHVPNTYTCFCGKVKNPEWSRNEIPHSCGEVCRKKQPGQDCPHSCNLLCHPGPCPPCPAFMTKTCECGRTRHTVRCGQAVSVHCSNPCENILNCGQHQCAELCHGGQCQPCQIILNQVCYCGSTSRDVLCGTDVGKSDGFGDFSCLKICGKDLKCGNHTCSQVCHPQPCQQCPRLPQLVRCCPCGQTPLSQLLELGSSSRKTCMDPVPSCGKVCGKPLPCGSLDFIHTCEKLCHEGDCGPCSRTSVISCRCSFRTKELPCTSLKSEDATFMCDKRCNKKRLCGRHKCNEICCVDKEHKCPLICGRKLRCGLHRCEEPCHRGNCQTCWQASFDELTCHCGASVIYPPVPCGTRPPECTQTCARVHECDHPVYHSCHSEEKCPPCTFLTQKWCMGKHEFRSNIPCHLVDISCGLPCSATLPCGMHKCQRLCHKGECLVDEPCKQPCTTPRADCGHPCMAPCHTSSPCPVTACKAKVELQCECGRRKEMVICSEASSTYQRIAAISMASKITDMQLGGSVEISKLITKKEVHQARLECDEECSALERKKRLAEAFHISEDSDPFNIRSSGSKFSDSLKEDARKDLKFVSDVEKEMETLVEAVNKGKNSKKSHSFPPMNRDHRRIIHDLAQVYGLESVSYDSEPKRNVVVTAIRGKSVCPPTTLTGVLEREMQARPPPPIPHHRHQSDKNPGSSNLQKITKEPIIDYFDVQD
UniProt Q96BN8, sequence (Q96BN8 whole entry, looked up): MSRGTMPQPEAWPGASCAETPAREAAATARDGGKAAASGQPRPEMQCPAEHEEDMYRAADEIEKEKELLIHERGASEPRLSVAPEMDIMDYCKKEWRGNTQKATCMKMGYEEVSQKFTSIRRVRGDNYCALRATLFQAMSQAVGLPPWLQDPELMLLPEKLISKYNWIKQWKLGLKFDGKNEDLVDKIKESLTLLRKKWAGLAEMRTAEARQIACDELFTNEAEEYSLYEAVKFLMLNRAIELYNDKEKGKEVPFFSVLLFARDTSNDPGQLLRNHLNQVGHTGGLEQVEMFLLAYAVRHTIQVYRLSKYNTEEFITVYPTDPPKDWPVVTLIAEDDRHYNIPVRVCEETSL
UniProt Q9BPX3, sequence (Q9BPX3 whole entry, looked up): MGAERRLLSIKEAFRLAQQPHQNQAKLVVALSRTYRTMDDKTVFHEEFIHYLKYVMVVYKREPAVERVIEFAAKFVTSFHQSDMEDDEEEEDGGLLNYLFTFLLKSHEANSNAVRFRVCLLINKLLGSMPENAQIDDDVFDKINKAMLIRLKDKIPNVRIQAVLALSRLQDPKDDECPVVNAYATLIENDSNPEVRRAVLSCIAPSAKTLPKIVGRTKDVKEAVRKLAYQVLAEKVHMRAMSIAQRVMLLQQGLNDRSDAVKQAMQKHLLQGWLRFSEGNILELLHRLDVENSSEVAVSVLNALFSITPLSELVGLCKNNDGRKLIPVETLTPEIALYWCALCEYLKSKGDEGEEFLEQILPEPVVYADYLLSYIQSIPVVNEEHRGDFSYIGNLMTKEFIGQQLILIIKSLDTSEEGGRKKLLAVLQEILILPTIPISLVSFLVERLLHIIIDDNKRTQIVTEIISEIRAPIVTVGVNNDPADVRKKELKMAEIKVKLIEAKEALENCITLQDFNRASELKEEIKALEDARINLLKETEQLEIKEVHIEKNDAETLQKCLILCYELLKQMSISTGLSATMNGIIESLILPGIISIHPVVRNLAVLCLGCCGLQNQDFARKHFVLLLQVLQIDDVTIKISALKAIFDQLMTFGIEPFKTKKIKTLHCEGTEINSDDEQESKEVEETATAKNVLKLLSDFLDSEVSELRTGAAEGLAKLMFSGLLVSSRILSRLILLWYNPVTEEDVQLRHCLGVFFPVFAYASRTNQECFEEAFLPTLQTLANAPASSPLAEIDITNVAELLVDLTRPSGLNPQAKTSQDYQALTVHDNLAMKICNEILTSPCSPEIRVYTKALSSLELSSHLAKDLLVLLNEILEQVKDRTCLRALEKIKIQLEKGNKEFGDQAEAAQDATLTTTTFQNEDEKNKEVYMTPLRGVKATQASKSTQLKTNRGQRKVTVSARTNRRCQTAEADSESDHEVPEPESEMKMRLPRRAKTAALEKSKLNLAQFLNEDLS
UniProt Q8N543, sequence (Q8N543 whole entry, looked up): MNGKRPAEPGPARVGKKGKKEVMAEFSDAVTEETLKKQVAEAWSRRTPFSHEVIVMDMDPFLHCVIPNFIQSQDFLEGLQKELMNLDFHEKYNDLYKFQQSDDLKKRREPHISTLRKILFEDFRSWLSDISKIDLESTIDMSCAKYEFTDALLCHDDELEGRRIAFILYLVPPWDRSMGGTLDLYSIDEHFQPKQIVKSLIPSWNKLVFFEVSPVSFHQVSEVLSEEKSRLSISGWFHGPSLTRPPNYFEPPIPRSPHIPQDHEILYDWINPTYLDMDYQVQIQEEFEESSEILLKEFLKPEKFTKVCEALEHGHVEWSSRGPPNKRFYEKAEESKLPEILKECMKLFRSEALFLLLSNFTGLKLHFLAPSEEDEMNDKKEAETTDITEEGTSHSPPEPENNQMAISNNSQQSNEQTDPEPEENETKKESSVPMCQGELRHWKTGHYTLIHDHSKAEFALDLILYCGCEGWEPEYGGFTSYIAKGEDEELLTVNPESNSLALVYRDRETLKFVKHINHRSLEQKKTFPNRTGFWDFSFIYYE

Target	log2 fold change [1]	log2 fold change (volasertib)	log2 fold change [2]	log2 fold change (epoxomicin)	log2 fold change [3]	log2 fold change [4]	log2 fold change [5]	log2 fold change (rosiglitazone)	log2 fold change [6]	log2 fold change [7]	log2 fold change (saracatinib)	log2 fold change (sotrastaurin)	log2 fold change (alvocidib)	log2 fold change (Tubastatin A)	log2 fold change [8]	log2 fold change (defactinib)	log2 fold change (rucaparib)	log2 fold change [9]	log2 fold change (encorafenib)	log2 fold change [10]
MRPS12 (UniProt O15235)	-0.043	-0.024	0.077	-0.001	-0.04	-0.072	-0.103	0.063	0.091	-0.014	-0.19	-0.068	-0.001	-0.02	-0.017	0.119	0.299	0.233	0.105	0.048
NCAPG (UniProt Q9BPX3)	-0.105	-0.506 (active)	0.059	0.023	-0.002	0.003	0.04	0.066	0.004	0.092	-0.077	-0.122	-0.053	0.026	0.106	-0.067	0.078	-0.004	0.093	-0.039
OTULIN (UniProt Q96BN8)	0.045	-0.331	0.074	0.037	-0.093	-0.084	0.054	0.051	0.015	-0.226	-0.029	-0.044	0.046	0.019	-0.009	-0.029	0.02	-0.053	-0.012	-0.012
OSTC (UniProt Q9NRP0)	-0.01	-0.141	0.011	-0.073	0.006	0.039	0.073	0.048	-0.129	-0.053	0.111	-0.05	-0.048	-0.174	0.03	-0.053	-0.036	-0.004	0.047	-0.046
MITD1 (UniProt Q8WV92)	-0.16	-0.266	0.077	0.147	0.117	0.057	0.049	-0.016	0.079	-0.365	-0.031	-0.002	-0.005	0.161	-0.146	0.133	0.097	-0.112	-0.018	-0.043
MORC3 (UniProt Q14149)	-0.141	-0.509 (active)	0.086	0.125	-0.02	-0.027	0.071	0.084	-0.058	-0.017	0	-0.141	-0.08	-0.247	0.249	-0.184	0.044	-0.02	0.076	-0.048
NFX1 (UniProt Q12986)	0.029	0.15	-0.001	-0.144	0.029	0.232	-0.216	0.138	0.128	0.197	-0.246	-0.09	0.08	-0.001	0.014	0.009	0.269	-0.237	-0.01	0
MYH11 isoform 2 (UniProt P35749)	-0.021	-0.045	0.042	0.061	-0.005	0.046	0.019	0.015	-0.077	-0.018	0.069	-0.024	-0.024	-0.025	0.03	-0.039	-0.034	0.009	0.001	-0.022
OGFOD1 (UniProt Q8N543)	0.049	0.038	-0.025	0.042	0.007	-0.013	-0.022	0.059	-0.022	-0.051	0.007	0.024	-0.026	-0.163	0.012	-0.027	-0.051	-0.028	-0.028	0.041
NFYC (UniProt Q13952)	0.012	0.015	-0.021	-0.001	0.006	-0.015	0.041	0.059	-0.063	0	0.011	0.012	0.054	-0.021	-0.022	-0.022	-0.041	-0.019	0.005	0.005
OSTM1 (UniProt Q86WC4)	-0.216	-0.169	0.058	0.107	-0.12	-0.215	-0.072	0.004	0.035	-0.064	-0.038	0.007	0.001	0.031	0.19	-0.048	-0.015	-0.086	0.022	0.002
NMT2 (UniProt O60551)	0.013	-0.177	0.039	0.01	-0.001	-0.098	-0.013	-0.056	0.002	-0.208	-0.031	0.007	-0.021	0.008	0.146	-0.016	-0.04	-0.027	0.02	0.023

Source: the supplement of paper PMC10849652
